Tested on: PKMYT1
Conditions: concentration: 1 μM, replicates: in singlicate; n = 1
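Also: KINOMEscan kinase panel screen.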

Compound	%Inh [%]
Fc1cccc(COc2ccc(Nc3ncnc4cc[nH]c34)cc2Cl)c1	10
O=C(CCO)NCCn1ccc2ncnc(Nc3ccc(Oc4cccc(C(F)(F)F)c4)c(Cl)c3)c21	10
COc1cc2c(Nc3cccc(NC(=O)c4ccccc4)c3)ncnc2cc1OCCCN1CCOCC1 [GSK223810]	7
Cl.Cn1ccc(-c2cccc(Nc3ccnc4cc(-c5nccs5)ccc34)c2)n1 [GW525701]	0
Nc1n[nH]c2nnc(-c3ccccc3)cc12 [SB-517389]	0
Fc1cccc(COc2ccc(Nc3ncnc4nn5ccccc5c34)cc2Cl)c1 [GW689066]	0
CN1c2ccc(-c3ccc(C(=O)NCCO)cc3)cc2-c2[nH]ncc2S1(=O)=O	16
Clc1cccc(-c2nc(Nc3ccncc3)c3ccccc3n2)c1 [GW873004]	0
COc1ccc(Nc2nccc(N3CCC(NC(=O)c4cccc(NC(C)=O)c4)C3)n2)cc1 (stereo not shown) [GSK1379732]	3
COc1ccc(Nc2nccc(N3CCC(NC(=O)Nc4ccc5c(c4)OCO5)C3)n2)cc1 (stereo not shown) [GSK1379745]	0
COC(=O)c1c(-c2ccccc2)c2cc(Cl)ccc2c(=O)n1Cc1ccc(S(C)(=O)=O)cc1	1
Cc1ccc(NC(=O)c2cccc(C#N)c2)cc1-c1ccc(C(=O)Nc2ccncc2)cc1 [GSK1398463]	0
O=C(c1ccc(-c2cc(-c3c[nH]nc3-c3ccccn3)ccn2)cc1)N1CCCC1 [GW792479]	0

Reference: PMC5540273 (PLoS ONE, 2017)
